PfHsp90 yeast 2 = inhibits growth of yeast expressing Plasmodium falciparum Hsp90; S. cerevisiae expressing PfHsp90, BacTiter-Glo ATP, 48 h; yeast lacking PDR1 and PDR3 efflux regulators; inhibition, % at 9.4 µM; actives 0.32% (n = 310,000); AID 504621;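 active means every replicate shows inhibition above about 80%, whatever the replicate mean, limit read from the data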;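 further: 0% = DMSO neutral controls and 100% = 20 µM radicicol positive controls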
SKKanGAS inh = blocks kanamycin growth of S. pyogenes SKKanGAS strain | BacTiter-Glo, 6 h | inhibition, % at 7.5 µM | actives 1.3% (n = 300,000);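 active means mean replicate score, as percent of positive control median, at least 50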;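 further: strain carries kanamycin resistance gene driven by streptokinase promoter and grows in 40 µg/ml kanamycin; loss of luminescence reflects streptokinase promoter inhibition or plain growth inhibition; 0% = median of DMSO wells and 100% = positive control at its reference dose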
tim23-1 inh = inhibits growth of tim23-1 mutant yeast; S. cerevisiae tim23-1 growth, BacTiter-Glo luminescence, 24 h; inhibition, % at 20 µM; actives 1.3% (n = 330,000); AID 463212;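 active means growth inhibition of the mutant yeast at or above 50%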;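 further: temperature-sensitive mutant grown at 25 °C; plate controls were DMSO-treated mutant yeast for no effect and medium wells lacking yeast for full effect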
tim10-1 inh = growth inhibitors of tim10-1 mutant yeast; inhibition, % at 20 µM; AID 463190; S. cerevisiae tim10-1 ts strain growth, BacTiter-Glo, 24 h; actives 2.2% (n = 330,000);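 active means inhibition of at least 40%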;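 further: mutant grown at 25 °C; 0% = DMSO wells with yeast and 100% = wells holding no yeast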
NALP3 yeast inh = inhibitors of NALP3 inflammasome in yeast; actives 0.39% (n = 330,000); AID 2825; Yeast reconstituted NLRP3/ASC/caspase-1, beta-gal luminescence, 24 h; inhibition, % at 10 µM;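 active means inhibition of 50% or more; inactive means inhibition below 50%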;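 further: plate controls were induced DMSO wells for no effect and uninduced yeast grown without galactose for full effect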
TIM10 inh = growth inhibitors of TIM10 yeast strain; S. cerevisiae TIM10 strain growth, BacTiter-Glo luminescence, 24 h; inhibition, % at 10 µM; actives 1.4% (n = 330,000);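 active means inhibition of 40% or more at the single tested concentration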;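 further: wild-type TIM10 isogenic control strain grown at permissive 25 °C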
tim10-1 confirm = tim10-1 yeast growth inhibition, confirmed; shares compounds with tim10-1 inh; AID 463213; S. cerevisiae tim10-1 ts strain growth, BacTiter-Glo, 24 h; inhibition, % at 20 µM; actives 56% (n = 7,400);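 active means inhibition of yeast growth at or above a set limit in either of two repeat tests at 20 µM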;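 further: tim10-1 mutant grown at permissive 25 °C to find synthetic lethal compounds; 0% = DMSO yeast wells and 100% = medium wells without yeast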
TIM10 conf = confirmation of TIM10 yeast growth inhibitors | shares compounds with TIM10 inh | S. cerevisiae tim10 strain growth, BacTiter-Glo luminescence, 24 h | inhibition, % at 10 µM | actives 63% (n = 4,600) | AID 463215;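 active means inhibition of yeast growth at or above a set limit in either of two replicates at 10 µM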;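 further: this counterscreen used the strain with wild-type TIM10; 0% = yeast with DMSO and 100% = medium wells lacking yeast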
tim23-1 confirm = tim23-1 yeast growth inhibition, confirmed; shares compounds with tim23-1 inh; S. cerevisiae tim23-1 growth, BacTiter-Glo luminescence, 24 h; inhibition, % at 20 µM; actives 83% (n = 4,400); AID 463218;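 active means inhibition above about 39% in either of two replicate wells at 20 µM, limit read from the data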;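 further: temperature-sensitive tim23-1 mutant grown at 25 °C; 0% = DMSO wells with yeast and 100% = medium wells without yeast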
* hit, by the source's call; ? = inconclusive; . = not tested or not shown. Hits are enriched below; roughly 4.6% of the tested compounds scored in any of these assays.

SMILES	PfHsp90 yeast 2	SKKanGAS inh	tim23-1 inh	tim10-1 inh	NALP3 yeast inh	TIM10 inh	tim10-1 confirm	tim23-1 confirm	others
CN1CCN(c2ccccc2NC(=O)c2ccc(-c3ccc(Br)cc3)o2)CC1	13	3	50	56*	42	20	46*	39
O=[N+]([O-])c1c(Nc2ccccn2)cc(Cl)c2nonc12	108*	16	94*	94*	39	95*	94*	96*	TIM10 conf=100*
O=C(COc1ccccc1/C=C1\SC(=O)NC1=O)Nc1ccccc1	-18	?	25	18	18	13	.	.
O=C1N(Cc2cccc(Cl)c2)C[C@@H]2C[C@@H](c3c[nH]c4ccccc34)N3CCC[C@@]123	-15	3	12	11	13	-8	.	.
Cc1ccc(S(=O)(=O)CC(=O)c2cc3cccc(C)c3oc2=O)cc1	-32	1	53*	42*	5	1	-23	32
O=C(C1CCCO1)N1N=C(c2ccc(Br)cc2)CC1c1ccco1 (stereo not given)	-27	6	39	37	22	27	.	.
Cc1ccc(CNc2nc(-c3cccnc3)nc3ccccc23)cc1	2	6	43	31	16	-5	.	.
Cc1ccc(NNC(=O)C(O)(c2cccc(C(F)(F)F)c2)c2cccc(C(F)(F)F)c2)cc1	-6	29	19	-16	16	27	.	.
O=C(CN1CC(c2ccccc2)CC1=O)N/N=C/c1cc(Br)ccc1O (stereo not given)	-17	79*	56*	41*	21	34	22	50*
O=C(/C=C/c1ccc(F)cc1)c1ccccc1Br	59	8	62*	47*	15	44*	64*	58*	TIM10 conf=64*
N#Cc1ccc(C(CC(=O)O)N2Cc3ccccc3C2=O)cc1 (stereo not given)	10	-3	13	-1	1	5	.	.
COc1ccc(-c2cc(C(F)F)nc(-n3nc(C)cc3C)n2)cc1	-25	28	58*	42*	30	52*	36*	45*	TIM10 conf=-10
COc1ccc(CC(=O)OCC(=O)Nc2cc(Cl)ccc2C)cc1	-27	.	10	4	14	-3	.	.
Cc1cccc(/C(N)=N/OC(=O)CCCc2ccccc2)c1	-10	8	59*	61*	21	53*	57*	59*	TIM10 conf=45*
CCn1c(=S)sc2c(=O)n(CC(=O)NCCCc3ccccc3)c(C)nc21	24	-2	-6	4	14	-4	.	.
CCOc1ccc2nc(N/C(N)=N/C(=S)Nc3ccc(C)c(C)c3)nc(C)c2c1	-5	12	30	15	21	26	.	.
O=C(c1ccco1)N1CCC(c2nc3c(nnn3Cc3c(Cl)cccc3Cl)c(=O)[nH]2)CC1	-8	-10	9	1	3	-18	.	.
CCSc1nnc(-c2ccc(C)cc2)c2ccccc12	1	-9	64*	55*	35	44*	49*	70*	TIM10 conf=9
CC1CCc2c(C(=O)NCCN3CCOCC3)csc2C1 (stereo not given)	7	-8	10	-3	20	-14	.	.
CSc1nc(-c2ccc(C)cc2)nc(N)c1C#N	-14	-6	9	-6	-9	10	.	.
Cc1sc(NC(=O)c2ccccc2)c(C(c2ccc(Cl)cc2)N2CCN(CCO)CC2)c1C (stereo not given)	11	3	52*	42*	7	30	35*	42*
CCCOc1ccccc1OCC(=O)Nc1ccc(S(=O)(=O)N2CCCC2)cc1	6	-3	36	38	24	23	.	.
CCCCCCCCC/C(=N\O)c1ccccn1	111*	97*	65*	48*	46	72*	17	70*	TIM10 conf=-3
COc1ccc(C(=O)/C=C/c2cccs2)c(OC(=O)N2CCOCC2)c1	-7	-16	51*	50*	0	52*	34*	42*	TIM10 conf=40*
COc1ccc(OC)c(Nc2nc(N)c([N+](=O)[O-])c(N3CCOCC3)n2)c1	-4	1	18	20	-6	20	.	.
SMILES	PfHsp90 yeast 2	SKKanGAS inh	tim23-1 inh	tim10-1 inh	NALP3 yeast inh	TIM10 inh	tim10-1 confirm	tim23-1 confirm	others
CN1/C(=C\C(=O)COC(=O)c2nccnc2N)C(C)(C)c2ccccc21	-35	3	16	13	22	1	.	.
CC(C)c1ccc(OCC(=O)N2CCN(C(=O)c3ccco3)CC2)cc1	4	21	19	8	20	13	.	.
Cc1ccc(NCc2nc3ccccc3n2CCOc2ccccc2)cc1	-5	5	57*	44*	23	17	30	74*
CN(Cc1ccccc1)C(=O)c1[nH]cnc1C(=O)N[C@@H](Cc1ccccc1)C(=O)OC(C)(C)C	3	3	35	18	8	23	.	.
Cc1cccc(NC(=O)c2cccc([N+](=O)[O-])c2O)c1C	28	.	.	.	.	.	.	.
CNC(=S)N/N=C/c1cn(Cc2c(F)cccc2Cl)c2ccccc12	-62	24	51*	47*	16	57*	37*	40*	TIM10 conf=-10
CCOc1ccc(C(=O)/C=C/c2cn(CN3CCN(C)CC3)c3ccccc23)cc1	-11	.	68*	40*	37	39	20	51*
COc1ccc(-c2coc3cc(O)cc(O)c3c2=O)cc1	17	-1	68*	53*	41	23	37*	64*
CC(C)c1ccc(N(C(=O)CNC(=O)c2ccco2)C(C(=O)NC2CCCC2)c2cccnc2)cc1 (stereo not given)	-3	-2	6	-13	8	10	.	.
Cc1ccc(N(C)C(=O)c2ccc3c(Cl)c4c(nc3c2)CCC4)cc1C	-4	6	55*	41*	12	21	35*	56*
CCOc1ccccc1NC(=O)c1nc(S(=O)(=O)Cc2cccc(C)c2)ncc1Cl	-35	73*	81*	44*	43	41*	44*	83*	TIM10 conf=71*
COc1ccccc1C/C(N)=N/OC(=O)COc1cccc(C)c1C	-12	13	70*	63*	-2	53*	68*	62*	TIM10 conf=46*
CCNC(=S)NNC(=O)c1cc(-c2cccc(C)c2)nc2ccccc12	32	36	73*	82*	2	55*	79*	72*	TIM10 conf=41*
CN1CCC(=NNC(=O)CSc2ccc(Cl)cc2)CC1	9	2	5	-3	-5	2	.	.
CCOc1nc(-c2ccccc2O)nc2ccccc12	.	15	16	-30	6	-24	.	.
O=C(NC(=S)Nc1nc2c(s1)CSc1ccccc1-2)c1ccccc1	-4	38	45	48*	35	44*	19	.	TIM10 conf=30*
